According to PubChem BioAssay (EPA / NIEHS):
Active and inactive are the calls of the source. How the source made its calls: active means hit-call score of the fitted dose curve at least 0.9, where 1 is the maximum; inactive means score below 0.9.

Columns and labels:
Conditions in all cases: mRNA level, 48 h; actives raise or lower the signal
[1] = read-out: Insulin-like growth factor-binding protein 1 (IGFBP1), IGFBP1 (gene 3484); test: LTEA_HepaRG_IGFBP1: Life Technologies and Expression Analysis (LTEA) Assay for Insulin-like growth factor-binding protein 1 (IGFBP1) using HepaRG (AID 2283508)
Procedure, shortened: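 HepaRG cells, plated 48 h then switched to serum-free induction medium, exposed in duplicate for 48 h to 8-point half-log series from 100 uM in 0.5% DMSO. mRNA measured by qRT-PCR, normalized to ACTB/GAPDH/POLR2A; bidirectional fit versus DMSO.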

[2] = read-out: Interleukin 6 (IL6), IL6 (gene 3569); test: LTEA_HepaRG_IL6: Life Technologies and Expression Analysis (LTEA) Assay for Interleukin 6 (IL6) using HepaRG (AID 2283509)
Procedure, shortened: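 HepaRG cells exposed in duplicate for 48 h to eight half-log concentrations, top 100 uM, in 0.5% DMSO serum-free induction medium. mRNA measured by qRT-PCR, normalized to ACTB, GAPDH and POLR2A. Bidirectional fit versus DMSO.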

[3] = read-out: Interleukin 6 Receptor (IL6R), IL6R (gene 3570); test: LTEA_HepaRG_IL6R: Life Technologies and Expression Analysis (LTEA) Assay for Interleukin 6 Receptor (IL6R) using HepaRG (AID 2283510);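 on AC50: TaqMan qRT-PCR signal normalized to ACTB GAPDH and POLR2A housekeeping genes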
Procedure, shortened: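 Readout is IL6R transcript level by TaqMan qRT-PCR, normalized to three housekeeping genes and fitted bidirectionally against 0.5% DMSO controls. Human HepaRG cells received chemicals for 48 h in serum-free induction medium, highest concentration 100 uM.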

[4] = read-out: Potassium channel subfamily K member 1 (KCNK1), KCNK1 (gene 3775); test: LTEA_HepaRG_KCNK1: Life Technologies and Expression Analysis (LTEA) Assay for Potassium channel subfamily K member 1 (KCNK1) using HepaRG (AID 2283511)
Procedure, shortened: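 Differentiated HepaRG cells, 48 h exposure in serum-free induction medium with 0.5% DMSO; 8 concentrations, half-log from 100 uM, duplicate. KCNK1 mRNA by qRT-PCR, normalized to ACTB, GAPDH, POLR2A; bidirectional fit vs DMSO.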

[5] = read-out: Keratin 19 (KRT19), KRT19 (gene 3880); test: LTEA_HepaRG_KRT19: Life Technologies and Expression Analysis (LTEA) Assay for Keratin 19 (KRT19) using HepaRG (AID 2283512)
Procedure, shortened: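 Differentiated HepaRG cells in serum-free induction medium, exposed 48 h in duplicate to 8 half-log concentrations up to 100 uM in 0.5% DMSO. KRT19 mRNA by qRT-PCR, normalized to ACTB, GAPDH, POLR2A; bidirectional fit vs DMSO.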

[6] = read-out: JUN Transcription Factor, JUN (gene 3725); test: LTEA_HepaRG_JUN: Life Technologies and Expression Analysis (LTEA) Assay for JUN Transcription Factor using HepaRG (AID 2283513)
Procedure, shortened: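 Cells plated 48 h, medium switched to serum-free induction medium, then dosed 48 h (100 uM top, half-log dilutions, 0.5% DMSO). RNA isolated; JUN measured by qRT-PCR against three housekeeping genes; gain or loss fitted relative to DMSO.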

[7] = read-out: Lipase C (LIPC), LIPC (gene 3990); test: LTEA_HepaRG_LIPC: Life Technologies and Expression Analysis (LTEA) Assay for Lipase C (LIPC) using HepaRG (AID 2283514)
Procedure, shortened: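 HepaRG cells, 48 h after plating, treated in duplicate for 48 h in serum-free induction medium over 8 half-log concentrations from 100 uM, 0.5% DMSO. LIPC mRNA by TaqMan qRT-PCR normalized to ACTB/GAPDH/POLR2A; bidirectional fit versus DMSO.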

[8] = read-out: Lipoprotein lipase (LPL), LPL (gene 4023); test: LTEA_HepaRG_LPL: Life Technologies and Expression Analysis (LTEA) Assay for Lipoprotein lipase (LPL) using HepaRG (AID 2283515)
Procedure, shortened: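 Differentiated HepaRG cells, plated 48 h, then exposed 48 h in serum-free induction medium to 8 concentrations (top 100 uM, half-log steps) in 0.5% DMSO, duplicate. LPL mRNA measured by qRT-PCR, normalized to ACTB, GAPDH and POLR2A.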

[9] = read-out: MicroRNA 122 (MIR122), gene 406906; test: LTEA_HepaRG_MIR122: Life Technologies and Expression Analysis (LTEA) Assay for MicroRNA 122 (MIR122) using HepaRG (AID 2283516); further: the transcript read is the microRNA miR-122
Procedure, shortened: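 HepaRG plated 48 h, switched to serum-free induction medium, then treated in duplicate for 48 h (100 uM top, half-log steps, 0.5% DMSO vehicle). RNA isolated, qRT-PCR performed, concentration-response fitted both directions relative to DMSO.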

[10] = read-out: matrix metalloproteinase-10 (MMP10), MMP10 (gene 4319); test: LTEA_HepaRG_MMP10: Life Technologies and Expression Analysis (LTEA) Assay for matrix metalloproteinase-10 (MMP10) using HepaRG (AID 2283517)
Procedure, shortened: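 Differentiated HepaRG cells in serum-free induction medium exposed 48 h in duplicate to 8-point half-log series up to 100 uM in 0.5% DMSO. mRNA quantified by qRT-PCR, normalised to ACTB, GAPDH, POLR2A; bidirectional fit versus DMSO.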

MYC, MYC (gene 4609) = test: LTEA_HepaRG_MYC: Life Technologies and Expression Analysis (LTEA) Assay for MYC using HepaRG (AID 2283518)
Procedure, shortened: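 Differentiated HepaRG cells exposed 48 h in serum-free induction medium to 8 concentrations (top 100 uM, half-log steps; 0.5% DMSO), duplicate. MYC mRNA measured by Fluidigm qRT-PCR, normalized to ACTB, GAPDH, POLR2A; bidirectional fit versus DMSO.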

[11] = read-out: matrix metalloproteinase-3 (MMP3), MMP3 (gene 4314); test: LTEA_HepaRG_MMP3: Life Technologies and Expression Analysis (LTEA) Assay for matrix metalloproteinase-3 (MMP3) using HepaRG (AID 2283519)
Procedure, shortened: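 HepaRG cells (~100,000/well) in serum-free induction medium were dosed in duplicate for 48 h with an 8-point half-log series from 100 uM, 0.5% DMSO. MMP3 mRNA was quantified by Fluidigm TaqMan qRT-PCR, normalized to three housekeeping genes.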

[12] = read-out: Paternally Expressed 10 (PEG10), PEG10 (gene 23089); test: LTEA_HepaRG_PEG10: Life Technologies and Expression Analysis (LTEA) Assay for Paternally Expressed 10 (PEG10) using HepaRG (AID 2283520)
Procedure, shortened: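 HepaRG, 48 h post-plating → serum-free induction medium → 48 h chemical exposure (duplicate, 8-pt, max 100 uM, half-log, 0.5% DMSO) → lysis in RLT → TaqMan qRT-PCR for PEG10, ACTB/GAPDH/POLR2A normalisation.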

[13] = read-out: Nuclear factor NF-kappa-B p105 subunit (Homo sapiens) (UniProt P19838); test: LTEA_HepaRG_NFKB1: Life Technologies and Expression Analysis (LTEA) Assay for Nuclear Factor Kappa B Subunit 1 (NFKB1) using HepaRG (AID 2283521)
Procedure, shortened: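 Differentiated human HepaRG cells were exposed for 48 h in serum-free induction medium to eight concentrations (top 100 uM, half-log steps, 0.5% DMSO), in duplicate. NFKB1 mRNA was measured by TaqMan qRT-PCR, normalized to ACTB/GAPDH/POLR2A, and fitted bidirectionally against DMSO.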

[14] = read-out: Protein phosphatase 2A (PPP2R4), PTPA (gene 5524); test: LTEA_HepaRG_PPP2R4: Life Technologies and Expression Analysis (LTEA) Assay for Protein phosphatase 2A (PPP2R4) using HepaRG (AID 2283522)
Procedure, shortened: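 Readout is PPP2R4 transcript level by microfluidic qRT-PCR after 48 h chemical treatment of human HepaRG liver cells. Concentrations spanned 100 uM downward in half-log steps; gain or loss of signal was fitted relative to DMSO.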

[15] = read-out: Phosphatase and tensin (PTEN), PTEN (gene 5728); test: LTEA_HepaRG_PTEN: Life Technologies and Expression Analysis (LTEA) Assay for Phosphatase and tensin (PTEN) using HepaRG (AID 2283523)
Procedure, shortened: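 HepaRG cells, 48 h after plating, exposed in duplicate for 48 h in serum-free induction medium to 8 half-log concentrations up to 100 uM (0.5% DMSO). PTEN mRNA by qRT-PCR, normalized to ACTB, GAPDH, POLR2A; bidirectional fit versus DMSO.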

[16] = read-out: solute carrier (SLC22A1), SLC22A1 (gene 6580); test: LTEA_HepaRG_SLC22A1: Life Technologies and Expression Analysis (LTEA) Assay for solute carrier (SLC22A1) using HepaRG (AID 2283524)
Procedure, shortened: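 Differentiated human HepaRG cells in serum-free induction medium, exposed 48 h in duplicate to 8-point half-log series from 100 µM top in 0.5% DMSO. SLC22A1 mRNA by TaqMan qRT-PCR normalized to ACTB, GAPDH, POLR2A; bidirectional fit versus DMSO.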

[17] = read-out: Pyruvate Dehydrogenase Kinase 4 (PDK4), PDK4 (gene 5166); test: LTEA_HepaRG_PDK4: Life Technologies and Expression Analysis (LTEA) Assay for Pyruvate Dehydrogenase Kinase 4 (PDK4) using HepaRG (AID 2283525)
Procedure, shortened: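 HepaRG cells plated 48 h, then switched to serum-free induction medium and exposed in duplicate for 48 h to 8 half-log concentrations from 100 uM in 0.5% DMSO. PDK4 mRNA measured by qRT-PCR, normalized to ACTB, GAPDH and POLR2A; bidirectional fit versus DMSO.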

[18] = read-out: NAD(P)H dehydrogenase [quinone] 1 (NQO1), NQO1 (gene 1728); test: LTEA_HepaRG_NQO1: Life Technologies and Expression Analysis (LTEA) Assay for NAD(P)H dehydrogenase [quinone] 1 (NQO1) using HepaRG (AID 2283526)
Procedure, shortened: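 HepaRG, 48 h post-plating → serum-free induction medium → test chemical 48 h (duplicate, 100 uM top, half-log x8, 0.5% DMSO) → RNA isolation → qRT-PCR, ACTB/GAPDH/POLR2A normalization; bidirectional curve fit vs DMSO baseline.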

[19] = read-out: Nuclear factor erythroid 2-related factor 2 (Homo sapiens) (UniProt Q16236); test: LTEA_HepaRG_NFE2L2: Life Technologies and Expression Analysis (LTEA) Assay for Nuclear factor erythroid 2-related factor 2 (NFE2L2) Transcription Factor using HepaRG (AID 2283527)
Procedure, shortened: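 Differentiated human HepaRG cells, serum-free induction medium, exposed 48 h in duplicate to eight half-log concentrations up to 100 uM in 0.5% DMSO. NFE2L2 mRNA by Fluidigm TaqMan qRT-PCR, normalised to ACTB, GAPDH, POLR2A; bidirectional change versus DMSO.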

Measured: AC50

Chain of Nuclear factor erythroid 2-related factor 2 (Homo sapiens) (Q16236 whole entry, looked up): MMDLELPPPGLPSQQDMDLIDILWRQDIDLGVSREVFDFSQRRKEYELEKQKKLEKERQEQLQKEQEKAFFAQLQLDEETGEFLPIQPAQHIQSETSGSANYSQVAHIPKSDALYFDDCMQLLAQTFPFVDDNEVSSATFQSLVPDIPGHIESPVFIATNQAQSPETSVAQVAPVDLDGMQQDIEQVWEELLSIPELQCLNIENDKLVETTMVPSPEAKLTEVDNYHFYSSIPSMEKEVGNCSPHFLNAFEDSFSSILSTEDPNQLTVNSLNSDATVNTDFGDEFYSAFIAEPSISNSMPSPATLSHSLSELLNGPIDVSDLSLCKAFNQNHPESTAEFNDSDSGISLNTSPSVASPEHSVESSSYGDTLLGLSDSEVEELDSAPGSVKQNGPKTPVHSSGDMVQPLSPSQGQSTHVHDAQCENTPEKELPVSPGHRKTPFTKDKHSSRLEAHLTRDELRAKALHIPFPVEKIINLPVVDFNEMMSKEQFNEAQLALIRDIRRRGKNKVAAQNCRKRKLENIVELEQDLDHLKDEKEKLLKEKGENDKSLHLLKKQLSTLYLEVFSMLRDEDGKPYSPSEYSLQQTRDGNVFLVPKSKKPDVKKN
Chain of Nuclear factor NF-kappa-B p105 subunit (Homo sapiens) (P19838 whole entry, looked up): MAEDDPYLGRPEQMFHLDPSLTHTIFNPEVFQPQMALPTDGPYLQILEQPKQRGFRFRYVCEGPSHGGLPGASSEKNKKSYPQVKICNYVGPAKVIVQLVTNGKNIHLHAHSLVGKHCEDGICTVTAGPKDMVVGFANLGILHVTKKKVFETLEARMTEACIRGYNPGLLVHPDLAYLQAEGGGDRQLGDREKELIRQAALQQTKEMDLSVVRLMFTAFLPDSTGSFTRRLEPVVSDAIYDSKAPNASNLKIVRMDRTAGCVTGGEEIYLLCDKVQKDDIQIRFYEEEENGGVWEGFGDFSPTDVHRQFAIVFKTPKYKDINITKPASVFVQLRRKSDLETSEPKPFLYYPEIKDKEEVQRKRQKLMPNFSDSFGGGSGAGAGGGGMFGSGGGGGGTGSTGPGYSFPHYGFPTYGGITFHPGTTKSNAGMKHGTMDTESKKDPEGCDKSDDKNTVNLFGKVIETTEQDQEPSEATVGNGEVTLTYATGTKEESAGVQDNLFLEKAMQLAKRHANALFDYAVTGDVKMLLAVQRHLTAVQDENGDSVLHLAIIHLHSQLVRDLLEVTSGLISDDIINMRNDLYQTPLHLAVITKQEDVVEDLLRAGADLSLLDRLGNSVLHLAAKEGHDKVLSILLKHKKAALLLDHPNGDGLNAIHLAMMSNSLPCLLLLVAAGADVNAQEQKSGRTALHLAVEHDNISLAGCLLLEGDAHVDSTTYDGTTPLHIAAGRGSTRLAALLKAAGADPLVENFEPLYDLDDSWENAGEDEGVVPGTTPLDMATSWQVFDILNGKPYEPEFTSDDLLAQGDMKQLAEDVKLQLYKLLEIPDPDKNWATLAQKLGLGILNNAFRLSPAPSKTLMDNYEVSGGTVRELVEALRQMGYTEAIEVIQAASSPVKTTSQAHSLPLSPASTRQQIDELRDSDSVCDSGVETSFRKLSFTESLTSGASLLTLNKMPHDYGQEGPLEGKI

C[C@@H]1C[C@@H]([C@H](O)CC2CC(=O)NC(=O)C2)C(=O)[C@@H](C)C1
inactive: [3] | [10]
active: [1] 22.3 µM | [2] 11.8 µM | [4] 12.2 µM | [5] 12.5 µM | [6] 30 µM | [7] 20 µM | [8] 92.2 µM | [9] 10.6 µM | MYC, MYC (gene 4609) 13.9 µM | [11] 83.3 µM | [12] 2.39 µM | [13] 17.6 µM | [14] 0.636 µM | [15] 87.6 µM | [16] 8.29 µM | [17] 31.9 µM | [18] 29.3 µM | [19] 30.3 µM

O=C(Nc1ccc2[nH]ccc2c1)c1cc2cc(F)ccc2n1Cc1cccc(F)c1
inactive: [4] | [11] | [13] | [14] | [15] | [18]
active: [1] 27.2 µM | [2] 50 µM | [3] 89.5 µM | [5] 50 µM | [6] 50 µM | [7] 59.7 µM | [8] 19.9 µM | [9] 24.9 µM | [10] 29 µM | MYC, MYC (gene 4609) 15.7 µM | [12] 50 µM | [16] 39.5 µM | [17] 89.3 µM | [19] 47.1 µM

O=C(O)C(F)(F)C(F)(F)C(F)(F)C(F)(F)C(F)(F)C(F)(F)C(F)(F)C(F)(F)C(F)(F)C(F)(F)F
active: [3] 47.8 µM | [8] 47.8 µM
not listed: [9] | [16]
inactive: all other assays above

Cc1ccccc1N
inactive: all assays above

CCC(=O)C(CC(C)N(C)C)(c1ccccc1)c1ccccc1 (centres undefined)
active: [5] 18.9 µM | [12] 26.3 µM
not listed: [13]
inactive: all other assays above

Oc1cccc2cccnc12
not listed: [13]
inactive: all other assays above

CCCCCCCCc1ccc(O)cc1
active: [17] 69.3 µM
inactive: all other assays above

ClCC(Cl)CCl
not listed: [13] | [18]
inactive: all other assays above
